The source of these data is publication PMC5540273 (PLoS ONE, 2017).

SMILES strings stand for the structures.

Among the test systems are PRKX; PRP4; QSK; RAF1; RET; RIOK1; RIOK2; RIOK3; RIPK1.
Conditions in all cases: concentration: 1 μM, replicates: in singlicate; n = 1
A further test relates to T1, PYK2.
T1 construct: gene PTK2B
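Further: KINOMEscan kinase panel screen.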

As for `Cc1nnc(-c2ccc3ncn(-c4ccc(S(C)=O)cc4)c3c2)o1` (stereo not shown), the “%Inh” value in the test on PRKX worked out at 3%; with PRP4 it was 0%; in the test with PYK2, 12%; in the test with QSK, 0%; in the test with RAF1, 0%; with RET, 7%. Also, the “%Inh” value with RIOK1 was determined as 6%; in the test with RIOK2, 11%; in the test with RIOK3 it was 20%; in the test on RIPK1 it was 4%.

Take `O=C(Nc1n[nH]c2nc(-c3ccccc3)c(Cl)cc12)C1CC1` [SB-734909]: the “%Inh” value with PRKX is given as 0%; in the test with PRP4 it was 0%; in the test on PYK2, 0%; in the test on QSK, 38%; in the test on RAF1, 30%; in the test on RET, 0%. Besides, the “%Inh” value with RIOK1 is given as 7%; in the test on RIOK2, 41%; with RIOK3, 7%; in the test on RIPK1, 55%.

Take `CCC(=O)c1c(-c2ccccc2)c2cc(Cl)ccc2c(=O)n1Cc1cc(S(C)(=O)=O)n(CC(F)F)n1`: the “%Inh” value in the test with PRKX is given as 1%; in the test on PRP4 it was 6%; in the test on PYK2, 0%; in the test on QSK, 0%; in the test with RAF1, 6%; in the test on RET it was 0%. The “%Inh” value came out at 0% in the test with RIOK1, 13% in the test on RIOK2, 25% in the test on RIOK3 and 1% in the test on RIPK1.

For `CCn1c(-c2ccoc2)nc2cnccc21` [SB-733887], the “%Inh” value with PRKX is listed as 0%; in the test with PRP4, 58%; in the test with PYK2 it was 4%; with QSK it was 0%; in the test with RAF1, 21%; in the test with RET, 1%. Further, the “%Inh” value was 28% in the test on RIOK1, 0% in the test with RIOK2, 27% in the test on RIOK3 and 0% with RIPK1.
